# From PubChem BioAssay (NCATS)
# Records with an inconclusive call do not appear. Entries that show only a call come without a potency. The source made the active and inactive calls. The call rests on the fitted dose curve; in most records, active means well fitted cell-killing curve with a large enough effect; inconclusive means small, poorly fitted or top-dose-only effect; inactive means flat fitted curve, though single readings scatter.
# Assay: Cellular viability qHTS for adrenocortical cancer (ACC) cell line NCI-H295R (AID 1963990); further: nearly all actives have a fitted effect of over 60% in size
# Settings: CellTiter-Glo ATP luminescence, 48 h; series mostly up to 46.1 µM
# In short: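 Adrenocortical carcinoma cells, suspended at 300 000 cells/mL in serum-free DMEM plus ITS, rested overnight before pin transfer of compound. After two days' incubation, ATP-dependent luminescence was recorded and curve-fitted.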
# Potency means the concentration at half of the fitted maximal effect.
row,SMILES,Potency
1,O=C(CCCN1CCN(c2ccccn2)CC1)c1ccc(F)cc1,inactive
2,O=C(CCBr)N1CCN(C(=O)CCBr)CC1,inactive
3,O=C(O)c1c(O)c(-c2ccccc2)nc2ccccc12,inactive
4,Cc1nc2n(c(=O)c1CCN1CCC(C(=O)c3ccc(F)cc3)CC1)CCS2,inactive
5,Cn1cc(C(=O)[C@@H]2CCc3nc[nH]c3C2)c2ccccc21,inactive
6,CCCCOC(=O)c1ccc(N)cc1,inactive
7,O=C(NO)c1cnc(NC2(c3cccc(F)c3)CCCCC2)nc1,3.16 µM (active)
8,Nc1n[n+]([O-])c2ccccc2[n+]1[O-],17.8 µM (active)
9,CC(C)=CCC1C(=O)N(c2ccccc2)N(c2ccccc2)C1=O,20.6 µM (active)
10,NC(=O)c1c(OCc2c(F)cc(Br)cc2F)nsc1NC(=O)NCCCCN1CCCC1,22.4 µM (active)
11,N#Cc1ccc(Oc2ccc3c(c2)COB3O)cc1,inactive
12,COc1ccc(-n2c(SCCCN3C(=O)c4cccc5cccc(c45)C3=O)nnc2-c2ccncc2)cc1,inactive
13,CC(=O)N1CCC(Nc2cc(C(=O)NC[C@H](O)CN3CCc4ccccc4C3)ncn2)CC1,inactive
14,c1ccc2occc2c1,inactive
15,CC/C(=C(/c1ccc(O)cc1)c1ccc(OCCNC)cc1)c1ccccc1,inactive
16,O=C(CCCN1CCC(O)(c2ccc(Br)cc2)CC1)c1ccc(F)cc1,inactive
17,CCOC(=O)N1CCC(Nc2ccc(Cl)cc2N)CC1,16.4 µM (active)
18,CCCCOc1cc(C(=O)NCCN(CC)CC)c2ccccc2n1,20.6 µM (active)
19,O=C1NC(=O)/C(=C/c2ccc3nccnc3c2)S1,inactive
20,OCCOCCN1CCN(C(c2ccccc2)c2ccc(Cl)cc2)CC1 (stereo unspecified),inactive
21,NCCNc1cccc2ccccc12,20.6 µM (active)
22,CC(C)NC[C@@H](O)COc1cccc2ccccc12,inactive
23,C=C[C@@H]1CN2CCC1C[C@H]2[C@H](O)c1ccnc2ccc(OC)cc12 (stereo partly specified),inactive
24,O=C(c1ccc(F)cc1)C1CCN(CCn2c(=S)[nH]c3ccccc3c2=O)CC1,inactive
25,NS(=O)(=O)Oc1ccc2c3c(c(=O)oc2c1)CCCCC3,inactive
26,CCN(CCCc1ccccc1)CCCc1ccccc1,inactive
